Data: PubChem BioAssay AID1159580 (chemical genetic matrix, 2015)
Values joined by “and” are separate entries in the source; they are usually repeats but may differ in a detail not shown here. Equal values may be shown once. About 2,000 (36%) of roughly 5,500 compounds were called active. About 18% were inconclusive and are not listed. Cut-off read from the data, not from the text of the source: active = normalized growth mostly below about 0.91 (no sharp cut-off); inconclusive = no clear call, values can overlap the other calls; inactive = mostly above about 0.92. Some of the results follow.

Assay: chemical genetic growth profiling, strain panel (AID 1159580);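 note: tested at 20 µM; growth read once vehicle control cultures reached saturation at 30 °C; 1 = growth at the plate median or of vehicle wells; lower values mean less growth of the strain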
Details: S. cerevisiae deletion strains, growth OD

Measured: normalized growth

COc1c2ccoc2cc2oc(C)cc(=O)c12
inactive: locus YAL021C, strain ccr4, active compounds read low 1 | locus YAL026C, strain drs2, active compounds read low 0.999 | locus YAL030W, strain snc1, active compounds read low 0.987 | locus YBL061C, strain skt5, active compounds read low 1 | locus YBR009C, strain hhf1, active compounds read low 0.993 | locus YBR021W, strain FUR4, active compounds read low 0.997 | locus YBR023C, strain chs3, active compounds read low 0.991 | locus YBR171W, strain sec66, active compounds read low 0.987 | locus YBR229C, strain ROT2, active compounds read low 0.948 | locus YBR231C, strain swc5, active compounds read low 0.99 | locus YBR279W, strain paf1, active compounds read low 0.995 | locus YCL011C, strain gbp2, active compounds read low 0.985 | locus YCL016C, strain dcc1, active compounds read low 0.979 | locus YCL029C, strain bik1, active compounds read low 0.98 | locus YCL069W, strain vba3, active compounds read low 1.01 | locus YCR088W, strain abp1, active compounds read low 0.99 | locus YDL005C, strain med2, active compounds read low 1 | locus YDL035C, strain GPR1, active compounds read low 0.972 | locus YDL040C, strain nat1, active compounds read low 1 | locus YDL074C, strain BRE1, active compounds read low 0.981 | locus YDL101C, strain DUN1, active compounds read low 0.96 | locus YDL134C, strain PPH21, active compounds read low 0.964 | locus YDL185W, strain tfp1, active compounds read low 0.971 | locus YDL192W, strain arf1, active compounds read low 0.945 | locus YDR001C, strain nth1, active compounds read low 0.997 | locus YDR069C, strain doa4, active compounds read low 1 | locus YDR101C, strain arx1, active compounds read low 1.02 | locus YDR137W, strain rgp1, active compounds read low 1 | locus YDR159W, strain sac3, active compounds read low 1.02 | locus YDR162C, strain NBP2, active compounds read low 0.905 | locus YDR195W, strain ref2 1.03 | locus YDR297W, strain sur2, active compounds read low 1 | locus YDR318W, strain mcm21, active compounds read low 0.945 | locus YDR334W, strain swr1, active compounds read low 1 | locus YDR335W, strain msn5, active compounds read low 1 | locus YDR388W, active compounds read low 0.996 | locus YDR392W, strain spt3, active compounds read low 0.961 | locus YDR502C, strain sam2, active compounds read low 0.966 | locus YEL003W, strain gim4, active compounds read low 1 | locus YEL037C, strain rad23, active compounds read low 1 | locus YEL061C, strain CIN8 (second series), active compounds read low 0.997 | locus YEL061C, strain CIN8, active compounds read low 0.975 | locus YER015W, strain faa2, active compounds read low 0.997 | locus YER016W, strain bim1, active compounds read low 0.996 | locus YER110C, active compounds read low 0.972 | locus YER111C, strain swi4, active compounds read low 0.985 | locus YER155C, strain BEM2 (second series), active compounds read low 0.999 | locus YER155C, strain BEM2, active compounds read low 1 | locus YER167W, strain BCK2, active compounds read low 0.98 | locus YFR010W, strain ubp6, active compounds read low 0.985 | locus YGL078C, strain dbp3, active compounds read low 0.999 | locus YGL086W, strain mad1, active compounds read low 1.05 | locus YGL167C, strain pmr1, active compounds read low 0.997 | locus YGL173C, strain kem1, active compounds read low 0.984 | locus YGL227W, strain vid30, active compounds read low 0.986 | locus YGL240W, strain doc1, active compounds read low 1.01 | locus YGL248W, strain PDE1, active compounds read low 0.928 | locus YGL253W, strain hxk2, active compounds read low 0.988 | locus YGR078C, strain PAC10, active compounds read low 0.922 | locus YGR135W, strain pre9, active compounds read low 0.914 | locus YGR252W, strain gcn5, active compounds read low 0.912 | locus YHR013C, strain ard1, active compounds read low 0.993 | locus YHR027C, strain rpn1, active compounds read low 0.995 | locus YHR030C, strain SLT2, active compounds read low 0.987 and 1.04 | locus YHR079C, strain IRE1 (second series), active compounds read low 1 | locus YHR079C, strain IRE1, active compounds read low 1.04 | locus YHR094C, strain hxt1, active compounds read low 0.978 | locus YHR129C, strain ARP1, active compounds read low 0.981 | locus YHR142W, strain chs7, active compounds read low 0.971 | locus YHR200W, strain rpn10, active compounds read low 0.953 | locus YIL066C, strain RNR3, active compounds read low 0.971 | locus YIL073C, strain SPO22, active compounds read low 0.936 | locus YIL125W, strain kgd1, active compounds read low 1 | locus YIR030C, strain dcg1, active compounds read low 0.995 | locus YJL092W, strain hpr5, active compounds read low 0.993 | locus YJL095W, strain BCK1 (second series), active compounds read low 0.999 | locus YJL095W, strain BCK1, active compounds read low 0.884 and 1.03 | locus YJL115W, strain asf1, active compounds read low 1.01 | locus YJL129C, strain trk1, active compounds read low 1.01 | locus YJL134W, strain LCB3, active compounds read low 0.985 | locus YJL154C, strain vps35, active compounds read low 1.01 | locus YJL164C, strain tpk1, active compounds read low 0.989 | locus YJL166W, strain qcr8, active compounds read low 0.984 | locus YJL168C, strain set2, active compounds read low 1 | locus YJL187C, strain SWE1 (second series), active compounds read low 0.947 | locus YJR043C, strain POL32, active compounds read low 0.97 | locus YJR066W, strain TOR1, active compounds read low 0.993 | locus YJR075W, strain HOC1, active compounds read low 0.955
